Peg3 prom inh-1 = reduces Peg3 promoter-driven luciferase expression in HeLa. HeLa PEG-Prom luciferase reporter, luminescence, overnight. inhibition, % at 20 µM. actives 1.7% (n = 360,000). AID 588405;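 active = inhibition of at least 50% at 20 µM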
Shn3 inh set2 = Schnurri-3 reporter inhibition in Clone20 osteoblasts; Clone20 osteoblast Shn3 3'UTR firefly luciferase, 24 h; inhibition, % at 12.5 µM; actives 0.52% (n = 360,000); AID 588674;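 active = mean inhibition of at least 75% with every replicate also reaching 75%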
HIF-2a inh = blocks HIF-2a reporter activity; 786-0 RCC cells HIF-2a reporter, luciferase luminescence, overnight; inhibition, % at 18.8 µM; actives 0.72% (n = 360,000); AID 624352;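 active = inhibition of the luminescence signal of 40% or more relative to plate controls, in a single-dose primary screen at 18.75 µM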
CF NFkB inh = blocks PAF-induced NF-kB reporter in cystic fibrosis cells | KKLEB NF-kB-GFP reporter, GFP fluorescence overnight | actives 0.86% (n = 360,000) | inhibition, % at 5 µM;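 active = at least 50% inhibition at 5 µM, scaled per plate between neutral and stimulator controls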;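 also: PAF is a Pseudomonas aeruginosa culture filtrate used as stimulus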
KKLEB cytotox = counter-screen for CF NF-kB inhibitors: cytotoxicity; activity change (cytotoxicity), % at 5 µM; actives 0.36% (n = 360,000); KKLEB CF airway cells viability, ATPlite luminescence, overnight; active compounds read low; cells stimulated with P. aeruginosa culture filtrate;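 active = corrected activity change at or below -50% at 5 µM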
Peg3 prom inh-2 = Peg3 promoter inhibition confirmation; shares compounds with Peg3 prom inh-1; HeLa PEG-Prom luciferase reporter, luminescence, overnight; inhibition, % at 20 µM; actives 84% (n = 1,300); AID 602417;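 active = at 20 µM dose, 40% or more inhibition averaged across four replicates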
Large screens that a line does not name were inactive (follow-up assays come after a bar, where shown). This is a sample that favours compounds with a hit; in the whole collection about 2.6% have one here.

COc1ccc2c(C#CCCO)c(-c3ccc(S(C)(=O)=O)cc3)sc2c1	Peg3 prom inh-1 50 | Peg3 prom inh-2 42
COc1cc(OC)cc(-n2nnnc2SCC(=O)NCc2cccs2)c1	none
CN1CCN(CC(=O)Nc2nc3c(s2)CCCC3)CC1	none
O=C(CN1C(=O)c2ccccc2S1(=O)=O)N1CCN(c2ccc(F)cc2)CC1	none
O=C(Cc1cc(=O)[nH]c(=O)[nH]1)N1CCC(Cc2ccccc2)CC1	none
Cc1ccc(-c2cc(C(=O)Nc3nccs3)c3ccccc3n2)c(C)c1	Peg3 prom inh-1 90.6 | Peg3 prom inh-2 61.1
Cc1cccc(C)c1OCC(=O)Nc1ccc2c(c1)OCCO2	none
COc1ccc2nc(C)cc(SCC(=O)N/N=C/c3ccccc3)c2c1	none
C=C(C)CN1CCN(c2c(CCC#N)c(C)c(C#N)c3nc4ccccc4n23)CC1	Peg3 prom inh-1 82 | Peg3 prom inh-2 41
C[C@@H]1O[C@H](C2CCCC2)CC2=C1C(=O)OC(C)(C)O2	none (no result: Peg3 prom inh-1, Shn3 inh set2, CF NFkB inh, KKLEB cytotox)
CC(=O)c1ccc(Nc2nc(C(N)Cc3ccc(Cl)cc3)cs2)cc1 (stereo unspecified)	Peg3 prom inh-1 56 | Peg3 prom inh-2 72
CN(C)C/C=C/C(O)(c1ccccc1)c1ccccc1	none
CCOC(=O)c1cc(C)sc1NC(=O)CSc1nccn1C	none
CCC1(c2ccccc2)C(=O)N(C(=O)OC(C)(C)C)N1C(=O)OC(C)(C)C (stereo unspecified)	none
CCOc1ccc(S(=O)(=O)NCc2cccnc2)cc1C(C)C	none
Cc1cc(S(=O)(=O)Nc2c(C)nc3nc[nH]n3c2=O)ccc1F	none
Fc1ccc(Nc2nc(NCc3cccs3)nc3ccsc23)cc1	none
COc1ccc(Nc2nc(N)c([N+](=O)[O-])c(N3CCOCC3)n2)cc1	none
CCN(CC)CCn1c2ccccc2c2cnc(N)c(C#N)c21	Peg3 prom inh-1 91 | Peg3 prom inh-2 94
COCCNC(=O)COC(=O)/C=C/c1c(C)nn(Cc2ccc(Cl)cc2Cl)c1Cl	none
CN(C)CCNc1ccc2nnn3c4ccc(O)cc4c(=O)c1c23	Peg3 prom inh-1 74.9 | Peg3 prom inh-2 55.8
CCc1ccc2c(c1)Sc1ccccc1CC2N1CCN(C)CC1 (stereo unspecified)	Peg3 prom inh-1 55 | Peg3 prom inh-2 77
CC1CCCCN1S(=O)(=O)c1ccc(C(=O)N(CCCN(C)C)c2nc3ccc(Br)cc3s2)cc1 (stereo unspecified)	Peg3 prom inh-1 80.8 | Peg3 prom inh-2 93.0
Cc1cnc(NC(=O)c2ccc(OCC3CCCO3)cc2)s1 (stereo unspecified)	Peg3 prom inh-1 52.9 | Peg3 prom inh-2 inactive
CCn1c2ccccc2c2cc(NC(=O)C(C)OC(=O)c3ccc(NC(=O)CC#N)cc3)ccc21 (stereo unspecified)	Peg3 prom inh-1 67, KKLEB cytotox -65 | Peg3 prom inh-2 55
Cc1cc(C)c(CN2CCN(C(=O)Cn3cnc4c(NCc5ccccc5)ncnc43)CC2)c(C)c1	none
COc1cc(NC(=O)c2c(F)c(F)c(F)c(F)c2F)c(OC)cc1Cl	Peg3 prom inh-1 70 | Peg3 prom inh-2 53
O=C(c1ccccc1)c1ccc(OCC(O)CNCc2ccc(F)cc2)cc1 (stereo unspecified)	none
CCN(CC)CCNc1cccc2sc3ccccc3c(=O)c12	Peg3 prom inh-1 100.8 | Peg3 prom inh-2 68.2
COc1ccc(C2CC(c3cccs3)=NN2C(=O)c2ccccc2)cc1OC (stereo unspecified)	none
NC(=O)c1cc([N+](=O)[O-])ccc1NCc1ccc(N)cc1	Peg3 prom inh-1 80.8, HIF-2a inh 93.3 | Peg3 prom inh-2 77.8
CN1Cc2c(N3CCOCC3)nc3sc(C(=O)c4ccc(Br)cc4)c(N)c3c2CC1(C)C	Peg3 prom inh-1 80 (no result: Shn3 inh set2) | Peg3 prom inh-2 97
COCCNC(=O)C1(C)CCCN(C(=O)c2ccc3snnc3c2)C1 (stereo unspecified)	none
CC12CCC(=O)N1C(C(=O)N1CCN(S(=O)(=O)c3ccc(F)c(F)c3)CC1)CS2 (stereo unspecified)	none
CC(=O)NCCC1CCN(C(=O)C2CCC(=O)N(C3CCCC3)C2)CC1 (stereo unspecified)	none
CC(/C=C/c1ccccc1)=N/NC(=O)c1cc([N+](=O)[O-])cc([N+](=O)[O-])c1	Peg3 prom inh-1 51 | Peg3 prom inh-2 51

Source: PubChem BioAssay
